Laboratory results published in PubChem BioAssay (NCI).
Compounds without any hit were thinned out: in the full panel of roughly 83,000, 20% have a hit.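 Values shown are percent growth following 48 h exposure of cells in 96-well plates to a single concentration of compound; below 10 was considered active.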 A number with no mark means an inactive call. Activity calls are given as the source filed them.

What was measured:
Test in all cases: NCI-60 one-dose screen, 48 h (100 = growth as untreated, 0 = no growth, -100 = all killed)
Settings in all cases: 10 µM unless noted
[1] = test system: NCI-H23 lung
[2] = test system: NCI-H226 lung
[3] = test system: NCI-H322M lung
[4] = test system: HOP-62 NSCLC
[5] = test system: NCI-H460 lung
[6] = test system: HOP-92 NSCLC
[7] = test system: NCI-H522 lung
[8] = test system: A549/ATCC NSCLC
[9] = test system: 786-0 renal
[10] = test system: COLO 205 colon

SMILES	growth [1]	growth [2]	growth [3]	growth [4]	growth [5]	growth [6]	growth [7]	growth [8]	growth [9]	growth [10]
CC(C)(C)c1cc(C(C)(C)c2ccccc2)cc(Cc2cc(C(C)(C)c3ccccc3)cc(C(C)(C)C)c2O)c1O	108%	90.9%	97.1%	108%	105%	55.1%	79.2%	101%	103%	123%
COCCn1cc(-c2csc(-c3cn(C)c4ccc(F)cc34)n2)c2cccnc21	76.3%	83%	75.7%	93.2%	51.6%	64.7%	30.8%	60.6%	62%	61.6%
CC1(C)C(N)=Nc2cc(OCCCN3Cc4ccc(OCCc5cn(CC(=O)N6CCC(CCN7CCCC7)CC6)nn5)cc4C3)c(OCC3CC3)cc21	98.2%	108%	102%	95.4%	105%	81.3%	101%	100%	99.6%	108%
CON1CCC[C@]2(C)[C@H]3CC[C@@H]4[C@H]5[C@@H](O)C(C)(C)CC[C@]5(CO)CC[C@@]4(C)[C@]3(C)CC[C@H]2C1(C)C	102%	92.8%	109%	95.6%	102%	116%	84%	94.2%	100%	105%
C=CCN1C=CC(=O)[C@H](O[Si](C)(C)C(C)(C)C)[C@@H]1/C=C/c1ccccc1	-71.6% [100 µM] (active)	-65.3% [100 µM] (active)	-59.2% [100 µM] (active)	-88.9% [100 µM] (active)	-49.3% [100 µM] (active)	-89.7% [100 µM] (active)	-39.1% [100 µM] (active)	-40.4% [100 µM] (active)	-88.2% [100 µM] (active)	-64% [100 µM] (active)
COc1ccc(/C=C/C(=O)c2cc3c(N)c(C(=O)Nc4ccccc4)sc3nc2C)cc1	28.8%	42.7%	35.9%	32.9%	-1.05% (active)	40.6%	-17.9% (active)	16.8%	20.2%	-17.4% (active)
CC(=NCc1ccccc1)c1ccc(O)cc1O	97.5%	101%	103%	101%	107%	76.2%	111%	100%	105%	105%
C=C(C)[C@@H]1CC[C@]2(C(=O)N3CCN(C)CC3)CC[C@]3(C)[C@H](CC[C@@H]4[C@@]5(C)CC(CCCNC(C)=O)(CCCNC(C)=O)[C@H](OC(C)=O)C(C)(C)[C@@H]5CC[C@]43C)[C@@H]12	98.2%	99.1%	105%	103%	99.5%	98.2%	96.3%	102%	99.8%	106%
Clc1ccc2c(c1)N(c1ncnc3ccc(-c4cnc5[nH]ccc5c4)cc13)CC2	40.6%	40.9%	41.3%	13.8%	16.5%	14.8%	30.6%	21.4%	24.5%	45.1%
O=C(NCCCN1CCCCC1)c1ccc(-c2nc3ccc4[nH]ncc4c3c3c2CCCC3)cc1	49.3%	63.8%	51.7%	47.6%	24.9%	46.2%	42.8%	26.6%	44.3%	60.9%
C=C(CNCCc1ccc(O)cc1)[C@@H]1CC[C@]2(CO)CC[C@]3(C)[C@H](CC[C@@H]4[C@@]5(C)CCC(NCCc6ccc(O)cc6)C(C)(C)[C@@H]5CC[C@]43C)[C@@H]12 (stereo not given in full)	-78.2% (active)	-61% (active)	-90.6% (active)	-90.7% (active)	-79.4% (active)	-88.4% (active)	-73.1% (active)	-82.4% (active)	-89.9% (active)	-91.1% (active)
Cn1ccnc1CN1CCSC(C(=O)Nc2ccccc2)C1 (stereo not given)	101%	87.1%	88.7%	81.5%	94.8%	88.7%	85.6%	83.8%	98%	112%
